A short description of assay [1]: antimalarial activity against Dd2 strain (AID 2302;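 active means growth inhibition above 50% at the single 2 µM test dose, taken to imply half-maximal potency below 2 µM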;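 further: 0% = DMSO untreated growth and 100% = chloroquine plus artemisinin killed control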). The conditions noted are these: P. falciparum Dd2 in RBCs, LDH growth readout, 72 h; at 2 µM; active compounds read high.
The nature of assay [2]: HepG2 cytotoxicity, primary screen, cytotoxicity control for P. falciparum antimalarial project, cell-based, ATP luminescence (AID 2303;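 active means inhibition above 50%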;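 further: 0% = DMSO wells and 100% = digitonin-killed cells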). The following applies: HepG2 viability, 24-48 h, at 10 µM, active compounds read high.
Assay [3] addresses L-lactate dehydrogenase (Plasmodium falciparum (isolate CDC / Honduras)) (UniProt Q27743). The assay is described as follows: PfLDH activity inhibition – cell lysate, 3D7 strain, counter-screen for P. falciparum growth inhibition project (AID 2304).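 Further: 0% = vehicle and 100% = reference inhibitor.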 The conditions noted are these: P. falciparum 3D7 crude extract, LDH APAD/NBT absorbance; at 2 µM; active compounds read high.
Assay [4] can be described thus: inhibition of 3D7 malaria parasite growth – strain 3D7 (AID 2306).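 Further: 0% = DMSO wells and 100% = chloroquine plus artemisinin control wells.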 The conditions noted are these: P. falciparum 3D7 erythrocytic growth, LDH absorbance, 72 h; at 2 µM; active compounds read high.
For assay [5], the target named is Calcium-dependent protein kinase 1 (Plasmodium falciparum (isolate 3D7)) (UniProt P62344). The assay is described as follows: PfCDPK1 kinase inhibitors, biochemical, TCAMS library (AID 1159585; cut-off not given, nearly all actives have IC50 up to about 0.98 µM;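 further: inhibitors leave more ATP so luminescence rises with inhibition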). The following applies: recombinant PfCDPK1, Kinase-Glo ATP depletion luminescence.
Chain of Calcium-dependent protein kinase 1 (Plasmodium falciparum (isolate 3D7)) (P62344 whole entry, looked up): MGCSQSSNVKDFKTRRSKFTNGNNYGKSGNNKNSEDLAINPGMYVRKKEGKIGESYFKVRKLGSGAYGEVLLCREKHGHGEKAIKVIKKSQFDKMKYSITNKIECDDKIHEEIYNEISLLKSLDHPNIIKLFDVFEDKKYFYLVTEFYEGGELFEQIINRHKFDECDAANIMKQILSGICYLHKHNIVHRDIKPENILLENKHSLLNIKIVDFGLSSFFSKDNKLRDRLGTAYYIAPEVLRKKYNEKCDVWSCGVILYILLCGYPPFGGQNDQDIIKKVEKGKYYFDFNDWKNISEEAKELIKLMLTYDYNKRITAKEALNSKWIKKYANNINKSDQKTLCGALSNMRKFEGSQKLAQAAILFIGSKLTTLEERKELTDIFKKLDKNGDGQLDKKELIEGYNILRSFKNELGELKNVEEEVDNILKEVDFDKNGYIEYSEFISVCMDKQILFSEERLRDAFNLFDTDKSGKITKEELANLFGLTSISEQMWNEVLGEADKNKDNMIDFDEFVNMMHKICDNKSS
The target of assay [6] is Plasmodium falciparum protein kinase 6 (PK6, PF3D7_1337100) (UniProt Q8IDW1). The assay is described as follows: PfPK6 kinase inhibitors, biochemical, TCAMS library (AID 1159586). The following applies: recombinant PfPK6, Kinase-Glo ATP depletion luminescence. For orientation: In Kinase-Glo more light means more ATP remaining.
Chain of Plasmodium falciparum protein kinase 6 (PK6, PF3D7_1337100) (Q8IDW1 1-305): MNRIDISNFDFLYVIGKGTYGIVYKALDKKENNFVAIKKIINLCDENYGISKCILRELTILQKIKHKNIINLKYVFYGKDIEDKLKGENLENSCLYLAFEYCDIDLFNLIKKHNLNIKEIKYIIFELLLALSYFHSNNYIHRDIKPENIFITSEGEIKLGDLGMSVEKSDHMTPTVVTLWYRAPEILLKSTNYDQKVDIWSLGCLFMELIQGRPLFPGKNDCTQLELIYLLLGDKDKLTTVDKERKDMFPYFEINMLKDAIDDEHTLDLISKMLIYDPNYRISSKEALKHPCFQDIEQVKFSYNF
Assay [7] concerns the target Protein kinase 7 (PK7), Plasmodium falciparum 3D7 (PF3D7_0213400) (UniProt Q7YTF7). The assay is described as follows: inhibition of Plasmodium PK7 catalytic activity – biochemical, TCAMS antimalarial set, Kinase-Glo luminescence (AID 1159587). The following applies: recombinant PfPK7, Kinase-Glo ATP depletion luminescence.
Assay [8] deals with Calcium-dependent protein kinase 4 (Plasmodium falciparum (isolate 3D7)) (UniProt Q8IBS5). The assay is described as follows: PfCDPK4 kinase inhibitors, biochemical, TCAMS library (AID 1159588; cut-off not given, nearly all actives have IC50 up to about 0.91 µM). The following applies: recombinant PfCDPK4, Kinase-Glo ATP depletion luminescence.
Chain of Calcium-dependent protein kinase 4 (Plasmodium falciparum (isolate 3D7)) (Q8IBS5 whole entry, looked up): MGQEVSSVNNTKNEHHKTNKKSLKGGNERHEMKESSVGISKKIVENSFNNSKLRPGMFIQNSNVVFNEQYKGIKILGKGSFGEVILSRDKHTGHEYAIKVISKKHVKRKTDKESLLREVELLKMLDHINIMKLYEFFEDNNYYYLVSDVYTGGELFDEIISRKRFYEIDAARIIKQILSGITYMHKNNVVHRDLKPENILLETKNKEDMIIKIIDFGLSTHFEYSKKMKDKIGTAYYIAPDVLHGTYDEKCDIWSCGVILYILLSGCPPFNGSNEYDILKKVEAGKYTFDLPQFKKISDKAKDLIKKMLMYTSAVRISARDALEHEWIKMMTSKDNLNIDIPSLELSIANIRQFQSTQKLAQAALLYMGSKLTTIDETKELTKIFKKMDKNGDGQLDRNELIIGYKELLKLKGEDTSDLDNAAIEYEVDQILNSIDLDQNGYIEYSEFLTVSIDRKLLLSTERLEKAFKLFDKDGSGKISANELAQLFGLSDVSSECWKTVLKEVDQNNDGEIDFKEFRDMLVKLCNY

A number with no mark means an inactive call. For some of these results: Entries with a potency or affinity are not part of this list. Calls of active or inactive are those of the source. Unless noted, how the calls were made is not given here.

The term inhibition denotes the relative decrease from the control value, in per cent.

Chain of L-lactate dehydrogenase (Plasmodium falciparum (isolate CDC / Honduras)) (Q27743 whole entry, looked up): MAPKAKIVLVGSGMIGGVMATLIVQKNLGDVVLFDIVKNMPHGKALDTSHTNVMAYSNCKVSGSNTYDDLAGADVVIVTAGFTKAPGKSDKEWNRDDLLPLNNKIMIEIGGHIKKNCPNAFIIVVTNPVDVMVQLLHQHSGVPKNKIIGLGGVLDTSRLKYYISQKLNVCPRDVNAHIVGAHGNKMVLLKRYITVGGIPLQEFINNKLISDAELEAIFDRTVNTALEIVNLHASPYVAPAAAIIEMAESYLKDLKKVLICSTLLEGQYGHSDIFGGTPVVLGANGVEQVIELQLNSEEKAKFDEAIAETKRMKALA
Chain of Protein kinase 7 (PK7), Plasmodium falciparum 3D7 (PF3D7_0213400) (Q7YTF7 1-343): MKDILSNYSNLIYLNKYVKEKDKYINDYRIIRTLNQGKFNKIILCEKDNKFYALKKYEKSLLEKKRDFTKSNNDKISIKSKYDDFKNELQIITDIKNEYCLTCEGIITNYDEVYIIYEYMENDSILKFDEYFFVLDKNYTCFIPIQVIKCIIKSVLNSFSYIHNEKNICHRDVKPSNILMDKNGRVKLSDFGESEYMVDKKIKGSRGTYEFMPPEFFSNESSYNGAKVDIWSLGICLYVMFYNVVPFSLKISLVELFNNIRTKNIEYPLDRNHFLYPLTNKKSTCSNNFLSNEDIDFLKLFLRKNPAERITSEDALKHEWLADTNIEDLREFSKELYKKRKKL

`Cc1nc2ccc(Nc3nccc(-c4c(-c5cccc(NC(=O)c6c(F)cccc6F)c5)nn5ccccc45)n3)cc2nc1C`: the growth inhibition is 45% in assay [1] and 91% (active) in assay [4]. Moreover, the inhibition was 55% (active) in assay [2] and 0% in assay [3]. Moreover, the result in assay [5], in assay [6], in assay [7] and in assay [8] was inactive.

Consider `Nc1nccc2ccc(-c3cccc(OCc4ccccc4)c3)cc12`, for which the results for the growth inhibition in assay [1] and in assay [4] were 81% (active) and 101% (active), respectively. The inhibition in assay [2] was 47%; in assay [3], 5%. For the same molecule, the outcome in assay [5], in assay [6], in assay [7] and in assay [8] was inactive.

As for `CCOc1cc(CC)ccc1C1CCN(CCCCNC(=O)c2ccc(NC(=O)c3ccc(Cl)cc3)cc2)CC1`, the growth inhibition is 58% (active) in assay [1] and 101% (active) in assay [4]. Besides, the results for the inhibition in assay [2] and in assay [3] were 11% and 5%, respectively. The outcome in assay [5], in assay [6], in assay [7] and in assay [8] was inactive.

In the case of `Cc1cc(N2CCCC2)nc(Nc2ccc(NC(=O)Nc3ccccc3)cc2)n1`, the growth inhibition in assay [1] was 100% (active); in assay [4], 99% (active). The inhibition was 35% in assay [2] and 1% in assay [3]. The outcome in assay [5], in assay [6], in assay [7] and in assay [8] was inactive.

For `COc1ccc(-n2c(=O)c3c(n4c(SC(C)C)nnc24)-c2ccccc2CC32CCCCC2)cc1`, the growth inhibition in assay [1] is 15%; in assay [4], 99% (active). Also, the inhibition in assay [2] was -3%; in assay [3], -1%. Further, the outcome in assay [5], in assay [6], in assay [7] and in assay [8] was inactive.

On to `CC(=O)c1ccc(N2C(=O)C3C(Cc4ccc(OC(C)(C)C)cc4)NC4(C(=O)N(Cc5ccc(C(C)(C)C)cc5)c5ccccc54)C3C2=O)cc1` (stereo not given), for which the growth inhibition in assay [1] was 81% (active); in assay [4] it was 86% (active). Moreover, the inhibition in assay [2] is 13%; in assay [3] it was 4%. Moreover, the outcome in assay [5], in assay [6], in assay [7] and in assay [8] was inactive.

`CCN(CC)CCN(Cc1ccc(-c2ccc(C(F)(F)F)cc2)cc1)C(=O)Cn1cc(Cc2cnn(C)c2)c(=O)nc1/C=C/c1ccc(F)cc1`: the growth inhibition in assay [1] was 91% (active); in assay [4] it was 96% (active). Moreover, the inhibition is 6% in assay [2] and 3% in assay [3]. The outcome in assay [5], in assay [6], in assay [7] and in assay [8] was inactive.

Regarding `c1ccc(Oc2ccc(Nc3ccnc4c(-c5ccccn5)cccc34)cc2)cc1`, the growth inhibition is 58% (active) in assay [1] and 100% (active) in assay [4]. Also, the inhibition in assay [2] was 31%; in assay [3], -8%. The outcome in assay [5], in assay [6], in assay [7] and in assay [8] was inactive.

Take `O=C(Nc1cccc(F)c1)N1CCC(CN2CCOC(c3ccccc3)(c3ccccc3)C2)CC1`: the growth inhibition was 97% (active) in assay [1] and 96% (active) in assay [4]. Further, the inhibition in assay [2] was 12%; in assay [3], 7%. Besides, the result in assay [5], in assay [6], in assay [7] and in assay [8] was inactive.

For `Cc1cc(C(=O)NC2CCN(Cc3ccccc3)CC2)ccc1-c1nc2cc(Cl)c(Cl)cc2[nH]1`, the growth inhibition was 32% in assay [1] and 96% (active) in assay [4]. For the same molecule, the inhibition in assay [2] is 7%; in assay [3] it was 0%. Besides, the result in assay [5], in assay [6], in assay [7] and in assay [8] was inactive.

As to `CNC(=O)c1cnc(Nc2ccc(N3CCN(C)CC3)cc2)nc1Nc1cccc([N+](=O)[O-])c1`, the growth inhibition in assay [1] was 100% (active); in assay [4], 103% (active). Also, the inhibition in assay [2] is 31%; in assay [3], -8%. Besides, the result in assay [5], in assay [6], in assay [7] and in assay [8] was inactive.

For `COc1cc(NC(=O)Nc2ccc(Br)cc2C(=O)Nc2ccc(Br)cc2)cc(OC)c1OC`, the growth inhibition in assay [1] was 98% (active); in assay [4] it was 99% (active). Also, the inhibition was -4% in assay [2] and 7% in assay [3]. The outcome in assay [5], in assay [6], in assay [7] and in assay [8] was inactive.

With `NCC1CCCN1Cc1ccc(-c2cccc(-c3nc4ccc(F)cc4[nH]3)c2)cc1` (stereo not given), the growth inhibition in assay [1] is 31%; in assay [4], 100% (active). For the same molecule, the inhibition in assay [2] is 38%; in assay [3], 4%. The result in assay [5], in assay [6], in assay [7] and in assay [8] was inactive.

Regarding `O=S(=O)(NCCN1CCCC1)c1ccc(-c2ccc(CNCc3ccccc3)cc2)cc1`, the growth inhibition in assay [1] was 28%; in assay [4] it was 99% (active). For the same molecule, the figures for the inhibition in assay [2] and in assay [3] were 47% and 5%, respectively. Further, the result in assay [5], in assay [6], in assay [7] and in assay [8] was inactive.

Consider `CN(C)CCCN1CCN(C(=O)c2cc3cc(-c4ccccc4)ccc3n2S(=O)(=O)c2ccccc2)CC1`, for which the growth inhibition was 94% (active) in assay [1] and 101% (active) in assay [4]. In addition, the inhibition in assay [2] was 32%; in assay [3] it was 4%. The outcome in assay [5], in assay [6], in assay [7] and in assay [8] was inactive.

For `Cc1c(CNCCCNc2nc3ccccc3[nH]2)[nH]c2cc(Cl)cc(Cl)c12`, the growth inhibition in assay [1] is -1%; in assay [4], 101% (active). For the same molecule, the inhibition in assay [2] is 59% (active); in assay [3], -6%. Besides, the outcome in assay [5], in assay [6], in assay [7] and in assay [8] was inactive.

Turning to `O=C(NC1CC1)c1ccc(N2CCC(Oc3ccc(F)cc3)CC2)nc1`, the growth inhibition is 79% (active) in assay [1] and 89% (active) in assay [4]. Besides, the values for the inhibition in assay [2] and in assay [3] were -2% and -1%, respectively. For the same molecule, the outcome in assay [5], in assay [6], in assay [7] and in assay [8] was inactive.

In the case of `c1ccc(Oc2ccc(Nc3nncc4ccccc34)cc2)cc1`, the growth inhibition was 82% (active) in assay [1] and 86% (active) in assay [4]. The figures for the inhibition in assay [2] and in assay [3] were 20% and 1%, respectively. The result in assay [5], in assay [6], in assay [7] and in assay [8] was inactive.

For `Cc1cccc2[nH]c(-c3cccc(-c4ccc(NC(=O)Nc5ccc(F)c(F)c5F)cc4)c3)nc12`, the growth inhibition in assay [1] is 100% (active); in assay [4] it was 101% (active). In addition, the results for the inhibition in assay [2] and in assay [3] were 61% (active) and -4%, respectively. For the same molecule, the result in assay [5], in assay [6], in assay [7] and in assay [8] was inactive.

In the case of `CCCCCN1CCC(NC(=O)c2ccc(C(=O)Nc3ccc(C(C)C)cc3)cc2)CC1`, the results for the growth inhibition in assay [1] and in assay [4] were 9% and 98% (active), respectively. The inhibition in assay [2] is 41%; in assay [3], -4%. For the same molecule, the outcome in assay [5], in assay [6], in assay [7] and in assay [8] was inactive.

(Values after PubChem BioAssay.)
